Reference: PubChem BioAssay (NCATS)
Values joined by “and” are separate entries in the source; they are usually repeats but may differ in a detail not shown here. Identical values can stand only once. Inconclusive results are not listed. Active and inactive are the calls of the source. Unless noted, calls come from the whole dose curve; as a rule, active = well fitted inhibition curve with a large enough effect; inconclusive = small, poorly fitted or top-dose-only effect; inactive = flat fitted curve, though single readings scatter.

Tests used:
[1] = Drug repurposing screens with cells derived from glioblastoma tumor samples (AID 1345199); settings: GBM patient neurospheres viability, ATP luminescence, 48 h; note: % is set by controls: 0 for no effect and ±100 for the full control effect; nearly all actives have a fitted effect of over 40% in size
In short: (§1)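 Primary testing used CD133+ neurospheres from four GBM patients, seven concentrations, 48 h exposure and ATP-based viability; confirmation added three slower-growing patient lines.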

astro = control astrocytes; assay: as above; settings: viability, ATP luminescence, 48 h; series mostly up to 45.9 µM
In short: as §1

[2] = biological target: Nuclear receptor subfamily 1 group I member 2 (Rattus norvegicus) (UniProt Q9R1A7); assay: qHTS assay for small molecule activators of the rat pregnane X receptor (rPXR) signaling pathway (AID 651751; call rule not given here; note: 0% is about no effect); settings: rPXR reporter cells, luciferase (One-Glo), 24 h
Sequence of Nuclear receptor subfamily 1 group I member 2 (Rattus norvegicus) (Q9R1A7 whole entry, looked up): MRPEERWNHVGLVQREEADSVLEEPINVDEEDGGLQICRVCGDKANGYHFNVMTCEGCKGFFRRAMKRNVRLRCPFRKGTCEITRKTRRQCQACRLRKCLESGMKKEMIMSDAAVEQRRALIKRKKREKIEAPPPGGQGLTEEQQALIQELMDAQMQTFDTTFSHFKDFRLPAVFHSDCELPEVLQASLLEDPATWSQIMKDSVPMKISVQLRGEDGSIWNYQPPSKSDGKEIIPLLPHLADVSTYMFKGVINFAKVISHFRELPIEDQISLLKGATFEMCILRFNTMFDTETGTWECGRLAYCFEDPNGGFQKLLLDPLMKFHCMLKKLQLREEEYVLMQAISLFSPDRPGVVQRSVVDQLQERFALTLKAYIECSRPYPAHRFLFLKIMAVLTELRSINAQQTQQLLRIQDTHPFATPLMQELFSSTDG

[3] = qHTS assay for small molecule activators of the human pregnane X receptor (PXR) signaling pathway (AID 720659; call rule not given here; note: 0% is about no effect); settings: DPX-2 HepG2 CYP3A4-luciferase, 24 h; series mostly up to 92.3 µM
[4] = at 45.9 µM (top of the series), tumour line B
[5] = at 45.9 µM (top of the series), tumour line D
[6] = at 46 µM (top of the series), tumour line A
[7] = at 46.1 µM (top of the series), tumour line C

CC1(C)S[C@@H]2[C@H](NC(=O)Cc3ccccc3)C(=O)N2[C@H]1C(=O)O
inactive: activity, negative = cell killing [1, 4] -9.27% | activity, negative = cell killing [1, 5] -18.5% | activity, negative = cell killing [1, 6] -18.5% | activity, negative = cell killing [1, 7] -5.88% | Potency (astro)

CC(O)CO (stereo not drawn)
inactive: activity, negative = cell killing [1, 4] 0.179% | activity, negative = cell killing [1, 5] 10.5% | activity, negative = cell killing [1, 6] -19.9% | activity, negative = cell killing [1, 7] -8.89% | Potency (astro) | max response [2] -2.73% and 0.891% | outcome [3]

CCCCCCCC(=O)O
inactive: activity, negative = cell killing [1, 4] -7.1% | activity, negative = cell killing [1, 5] -17.5% | activity, negative = cell killing [1, 6] -22.2% | activity, negative = cell killing [1, 7] -13.3% | Potency (astro) | max response [2] 2.58% and -1.34% | outcome [3]

CCCC(=O)Nc1ncnc2c1ncn2[C@@H]1O[C@@H]2COP(=O)(O)O[C@H]2[C@H]1OC(=O)CCC
inactive: activity, negative = cell killing [1, 4] -14.5% | activity, negative = cell killing [1, 5] -5% | activity, negative = cell killing [1, 6] -18.2% | activity, negative = cell killing [1, 7] -13.8% | Potency (astro)

Nc1nc(N)c2nc(CNc3ccc(C(=O)N[C@@H](CCC(=O)O)C(=O)O)cc3)cnc2n1
inactive: activity, negative = cell killing [1, 4] -5.27% | activity, negative = cell killing [1, 5] 12.1% | activity, negative = cell killing [1, 6] -19.6% | Potency (astro)

CO[C@H]1C[C@H](O[C@H]2[C@H](C)[C@@H](O[C@@H]3O[C@H](C)C[C@H](N(C)C)[C@H]3OC(C)=O)[C@@H](C)C[C@]3(CO3)C(=O)[C@H](C)[C@@H](OC(C)=O)[C@@H](C)[C@@H](C)OC(=O)[C@@H]2C)O[C@@H](C)[C@@H]1OC(C)=O
inactive: activity, negative = cell killing ([1]; at 20 µM (top of the series), tumour line C) -16.4% | activity, negative = cell killing ([1]; at 21.2 µM (top of the series), tumour line B) -6.68% | activity, negative = cell killing ([1]; at 21.2 µM (top of the series), tumour line D) -16.6% | activity, negative = cell killing ([1]; at 21.3 µM (top of the series), tumour line A) -20.4% | Potency (astro)
